These results are taken from the supplement of paper PMC8047044.

The structures appear in SMILES notation. Counter-ions that a name gives are not always drawn.

Experiment [1] relates to Neuro-2a. Nature of the experiment: neurite formation score, plate-normalized to DMSO control mean 5.04 (score (0-8 scale)); higher = more or longer neurites. The settings on record: 1 µM. Here is the method: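 Neuro-2a mouse neuroblastoma cells in PLL-coated 96-well plates were pre-treated for 1 h in DMEM(+) with each kinase inhibitor at 1 µM, then switched to serum-free DMEM(-) with inhibitor to induce neurite outgrowth and fixed about 2-3 h later. Three blinded observers scored neurite formation from 0 (no neurites) to 8 (long neurites on almost all cells).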

Experiment [2] relates to Neuro-2a. Described as above. The conditions noted are these: 0.1 µM. The method, then:
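Neuro-2a mouse neuroblastoma cells in PLL-coated 96-well plates were pre-treated for 1 h in DMEM(+) with each kinase inhibitor at 0.1 µM, then switched to serum-free DMEM(-) with inhibitor to induce neurite outgrowth and fixed about 2-3 h later. Three blinded observers scored neurite formation from 0 (no neurites) to 8 (long neurites on almost all cells).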

For the compound `COc1cc2ncc(-c3ccccc3)nc2cc1OC` [Tyrphostin AG 1296], the neurite formation score turned out to be 5.24 in the experiment on Neuro-2a [1] and 5.04 in the experiment with Neuro-2a [2]. Turning to `CC(C)(C)c1ccc(S(=O)(=O)/C=C/C#N)cc1`, the values for the neurite formation score with Neuro-2a [1] and with Neuro-2a [2] were 4.21 and 4.75, respectively. In the experiment on Neuro-2a [2], `CN(c1ccccc1CNc1nc(Nc2ccc3c(c2)CC(=O)N3)ncc1C(F)(F)F)S(C)(=O)=O` gave a neurite formation score of 3.58.

As for `Cc1c(Cn2c(C)nc3c(C(=O)O)cc(N4CCOCC4)cc32)cccc1C(F)(F)F`, the neurite formation score in the experiment with Neuro-2a [2] came out at 4.08. For `CCn1c(N)c(C(=O)NC)c(=O)c2ccc(C#CC(C)(O)COC)nc21` (centres undefined), the neurite formation score in the experiment with Neuro-2a [1] amounted to 4.54; in the experiment with Neuro-2a [2] it was 4.42.

For the compound `CNC(=O)c1cc(Oc2ccc(NC(=O)Nc3ccc(Cl)c(C(F)(F)F)c3)c(F)c2)ccn1` [Regorafenib], the figures for the neurite formation score in the experiment on Neuro-2a [1] and in the experiment on Neuro-2a [2] were 5.24 and 4.88, respectively. In the experiment with Neuro-2a [2], `Clc1ccc(C2(c3ccc(-c4cn[nH]c4)cc3)CCNCC2)cc1` yielded a neurite formation score of 4.54.

Consider `O=C1NC(=O)C(c2cnc3ccccn23)=C1c1cn2c3c(cc(F)cc13)CN(C(=O)N1CCCCC1)CC2`, for which the results for the neurite formation score in the experiment on Neuro-2a [1] and in the experiment on Neuro-2a [2] were 3.47 and -0.576, respectively. Regarding `COc1cc2nccc(Oc3ccc(NC(=O)C4(C(=O)Nc5ccc(F)cc5)CC4)cc3)c2cc1OC` [Cabozantinib malate (XL184)], the results for the neurite formation score in the experiment on Neuro-2a [1] and with Neuro-2a [2] were 2.29 and 4.92, respectively. With `Cc1c(NC(=O)c2ccc(C(C)(C)C)cc2)cccc1-c1cn(C)c(=O)c(Nc2ccc(C(=O)N3CCOCC3)cc2)n1`, the neurite formation score in the experiment with Neuro-2a [1] was 5.57; in the experiment on Neuro-2a [2] it was 5.04.

Regarding `COc1c(OCCCN2CCOCC2)ccc2c3n(c(=NC(=O)c4cnc(N)nc4)nc12)CCN3` [BAY 80-6946 (Copanlisib)], the neurite formation score in the experiment with Neuro-2a [1] was found to be 4.14; with Neuro-2a [2], 4.76. For the compound `CC(C)N(CCC(=O)c1ccc2ccccc2c1)Cc1ccccc1`, the neurite formation score with Neuro-2a [1] worked out at 5.02; with Neuro-2a [2], 4.92. Turning to `C=CC(=O)Nc1cccc(Oc2nc(Nc3ccc(N4CCN(C)CC4)cc3OC)ncc2Cl)c1`, the neurite formation score in the experiment with Neuro-2a [1] worked out at 4.24; with Neuro-2a [2], 4.04. `O=C1NC(=O)/C(=C/c2ccc3nccc(-c4ccncc4)c3c2)S1`: the neurite formation score stood at 4.14 with Neuro-2a [1] and 5.42 in the experiment with Neuro-2a [2]. On to `O=C(NCc1cccc(O)c1)Nc1nc(-c2ccncc2)cs1`, for which the values for the neurite formation score in the experiment on Neuro-2a [1] and in the experiment on Neuro-2a [2] were 5.02 and 5.25, respectively. The matching figures for `CN(C)Cc1cccc(N=C(c2ccccc2)c2c(O)[nH]c3cc(C(N)=O)ccc23)c1`: 4.24 and 4.54. With `COc1cc(F)c(F)c(Nc2ccc(I)cc2F)c1NS(=O)(=O)C1(C[C@H](O)CO)CC1` [Refametinib], the neurite formation score in the experiment with Neuro-2a [2] turned out to be 3.42. Turning to `C1=N/C2=N/c3ccc(OCCN4CCCC4)c(c3)COC/C=C/COCc3cccc(c3)C(=C1)N2` [Pacritinib], the values for the neurite formation score with Neuro-2a [1] and in the experiment with Neuro-2a [2] were 2.29 and 4.92, respectively. On to `CN1C/C=C/CCOc2cccc(c2)-c2ccnc(n2)Nc2cccc(c2)C1`, for which the figures for the neurite formation score in the experiment with Neuro-2a [1] and with Neuro-2a [2] were 2.8 and 4.42, respectively. As for `Nc1ccc(-c2ccc3ncc4ccc(=O)n(-c5cccc(C(F)(F)F)c5)c4c3c2)cn1` [Torin 2], the results for the neurite formation score with Neuro-2a [1] and with Neuro-2a [2] were 3.21 and 3.42, respectively. Take `CCc1cnn2c(NCc3ccc[n+]([O-])c3)cc(N3CCCC[C@H]3CCO)nc12`: the neurite formation score with Neuro-2a [1] worked out at 3.14; in the experiment on Neuro-2a [2], 3.42. `CCn1c(-c2nonc2N)nc2c(C#CC(C)(C)O)ncc(OC[C@H]3CCCNC3)c21`: the neurite formation score in the experiment with Neuro-2a [1] is 4.02; in the experiment on Neuro-2a [2], 3.25. Regarding `C[C@@H](Oc1cc(-n2cnc3ccc(CN4CCN(C)CC4)cc32)sc1C(N)=O)c1ccccc1C(F)(F)F`, the neurite formation score in the experiment with Neuro-2a [2] came out at 3.58.

As to `Cc1ccc(NC(=O)c2cccc(C(C)(C)C#N)c2)cc1Nc1ccc2ncn(C)c(=O)c2c1`, the figures for the neurite formation score in the experiment on Neuro-2a [1] and in the experiment on Neuro-2a [2] were 5.24 and 4.88, respectively. On to `C[C@@H]1CCNC(=O)c2cc3ccc(C(=O)Nc4nc5ccccc5n4CCCN(C)C)cc3n21`, for which the neurite formation score was 5.29 in the experiment on Neuro-2a [1] and 4.92 in the experiment with Neuro-2a [2]. Regarding `CC(C)(C)n1nc(Cc2cccc3ccccc23)c2c(N)ncnc21`, the neurite formation score in the experiment on Neuro-2a [1] came out at 4.63; in the experiment on Neuro-2a [2] it was 4.58. On to `Cc1[nH]c(/C=C2\C(=O)Nc3ccccc32)c(C)c1CCC(=O)O` [TSU-68 (SU6668,Orantinib)], for which the neurite formation score with Neuro-2a [1] turned out to be 4.57; in the experiment on Neuro-2a [2], 4.54.

With `CO[C@H]1C[C@@H]2CC[C@@H](C)[C@@](O)(O2)C(=O)C(=O)N2CCCC[C@H]2C(=O)O[C@H]([C@H](C)C[C@@H]2CC[C@@H](OC(=O)C(C)(CO)CO)[C@H](OC)C2)CC(=O)[C@H](C)/C=C(\C)[C@@H](O)[C@@H](OC)C(=O)[C@H](C)C[C@H](C)/C=C/C=C/C=C/1C` [Temsirolimus], the results for the neurite formation score with Neuro-2a [1] and with Neuro-2a [2] were 4.24 and 4.21, respectively.

Regarding `COc1cc(N2CCC(N3CCN(C)CC3)CC2)ccc1Nc1ncnc(Nc2ccccc2S(=O)(=O)C(C)C)n1`, the neurite formation score came to 5.24 in the experiment with Neuro-2a [1] and 4.38 with Neuro-2a [2]. For the compound `CCS(=O)(=O)c1cccc(-c2cc(C(=O)NC3CCN(C)CC3)c(C)c3[nH]c4ncc(C)cc4c23)c1`, the neurite formation score in the experiment on Neuro-2a [1] worked out at 2.69; in the experiment on Neuro-2a [2] it was 4.58. On to `Nc1nccc(-c2c(-c3ccc(F)cc3)ncn2C2CCCCC2)n1`, for which the figures for the neurite formation score with Neuro-2a [1] and with Neuro-2a [2] were 5.02 and 5.58, respectively. Take `Cc1cc(N2CCOCC2)cc2[nH]c(-c3c(NC[C@@H](O)c4cccc(Cl)c4)cc[nH]c3=O)nc12`: the neurite formation score was 3.57 in the experiment on Neuro-2a [1] and 4.71 in the experiment with Neuro-2a [2]. With `NC1(c2ccc(-c3nc4ccn5c(=O)[nH]nc5c4cc3-c3ccccc3)cc2)CCC1` [MK-2206 dihydrochloride], the neurite formation score is 4.24 in the experiment with Neuro-2a [1] and 4.71 in the experiment with Neuro-2a [2]. Regarding `O=C(O)c1ccc(-c2c[nH]c3ncc(-c4ccccc4)cc23)cc1C1CCCC1`, the neurite formation score in the experiment on Neuro-2a [1] came out at 5.29; in the experiment with Neuro-2a [2], 3.92. The matching figures for `Nc1cc(N)c(N)cc1N` [FAK Inhibitor 14]: 4.54 and 4.08.

Turning to `Cc1ccc(-n2nc(C(C)(C)C)cc2NC(=O)Nc2ccc(OCCN3CCOCC3)c3ccccc23)cc1` [BIRB 796 (Doramapimod)], the neurite formation score in the experiment on Neuro-2a [2] stood at 4.21. In the case of `CN(C)c1ccc(-c2nc3ncc(Cl)c(N4CCN(CC(=O)Nc5nccs5)CC4)c3[nH]2)cc1`, the neurite formation score with Neuro-2a [1] is 3.8; in the experiment on Neuro-2a [2], 4.09. In the case of `O=C(c1ccc(F)c(F)c1Nc1ccc(I)cc1F)N1CC(O)([C@@H]2CCCCN2)C1` [Cobimetinib], the neurite formation score in the experiment on Neuro-2a [2] was 4.71.
